Shown are actives, neighbours in structure and some others; about 5.8% of the full set was active somewhere.
RORgamma inh: ROR gamma (mouse) transcription inhibition; Drosophila S2 Gal4-RORgamma UAS-luciferase reporter, 20 h; Potency, µM (titrated, usually from 53.6 µM), for the others: at the top dose activity change, negative = inhibition, most hits filed as inhibitors; actives 5.4% (n = 310,000); AID 2551; further: potency means the concentration at half of the fitted maximal effect; on the % scale 0 is the no-effect control and ±100 the full control effect; nearly all actives have a fitted effect of over 60% in size
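Stably transfected Drosophila Schneider cells are the test system, with ROR gamma fused to Gal4 and luciferase under UAS control; luminescence is read after 20 hr of 700 uM copper sulfate induction at ambient temperature.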
Gal4-VP16 FLuc: counter-screen for ROR gamma inhibitors: Gal4-VP16 reporter; Drosophila S2 Gal4-VP16 UAS-luciferase, luminescence, 20 h; Potency, µM (doses to about 53.6 µM), without a hit: at the top dose activity, negative = inhibition, most hits filed as inhibitors; actives 3.5% (n = 310,000); AID 2546;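 further: Gal4-VP16 expression switched on by copper sulfate through the metallothionein promoter; potency means the concentration at half of the fitted maximal effect; on the % scale 0 is the no-effect control and ±100 the full control effect; nearly all actives have a fitted effect of over 50% in size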
TRPV1 ag: activates the human vanilloid receptor TRPV1 | Q8NER1 | TRPV1-expressing cells, Fluo-8 calcium influx, agonist mode | activation, % at 8.33 µM | actives 0.19% (n = 320,000); in the data active means activation above about 80%; inconclusive means between about 30% and that limit; further: 0% is about no effect
Target sequence (Q8NER1 whole entry, looked up): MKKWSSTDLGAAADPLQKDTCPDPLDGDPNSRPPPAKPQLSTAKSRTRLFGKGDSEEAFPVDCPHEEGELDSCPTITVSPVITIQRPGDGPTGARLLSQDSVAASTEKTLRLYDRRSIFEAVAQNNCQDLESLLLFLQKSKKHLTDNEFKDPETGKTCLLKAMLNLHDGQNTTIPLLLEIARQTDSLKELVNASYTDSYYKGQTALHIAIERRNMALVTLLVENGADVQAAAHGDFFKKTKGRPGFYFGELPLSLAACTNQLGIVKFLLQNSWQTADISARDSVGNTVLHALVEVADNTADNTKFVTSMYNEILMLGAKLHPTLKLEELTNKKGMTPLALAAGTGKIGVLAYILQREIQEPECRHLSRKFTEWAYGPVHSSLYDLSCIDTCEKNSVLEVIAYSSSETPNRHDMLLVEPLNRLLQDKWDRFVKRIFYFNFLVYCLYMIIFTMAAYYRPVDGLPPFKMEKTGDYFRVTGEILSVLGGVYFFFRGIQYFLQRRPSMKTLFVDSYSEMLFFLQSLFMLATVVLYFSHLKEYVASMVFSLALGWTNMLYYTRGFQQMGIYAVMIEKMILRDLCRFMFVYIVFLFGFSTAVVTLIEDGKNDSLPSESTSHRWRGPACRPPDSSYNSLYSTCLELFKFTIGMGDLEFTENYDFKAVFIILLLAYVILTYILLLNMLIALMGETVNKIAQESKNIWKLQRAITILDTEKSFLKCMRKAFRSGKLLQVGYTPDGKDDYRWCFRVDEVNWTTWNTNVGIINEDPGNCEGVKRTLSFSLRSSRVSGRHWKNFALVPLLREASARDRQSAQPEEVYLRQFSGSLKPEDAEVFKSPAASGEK
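Fluo-8 calcium influx in TRPV1-expressing cells, kinetic read (ex 480/em 520 nm). Compound added and read 3 min for agonist activity, followed by capsaicin at EC20 final and 2 min further read for enhancement.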
TRPV1 potentiator: potentiators of human vanilloid receptor 1 (TRPV1) | TRPV1-expressing cells, Fluo-8 calcium influx, capsaicin EC20 potentiation | potentiation, % at 8.33 µM | actives 0.02% (n = 320,000) | AID 540277; in the data active means potentiation above about 80%; inconclusive means between about 30% and that limit; further: 0% is about no effect
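Fluo-8 calcium influx in TRPV1-expressing cells, kinetic read (ex 480/em 520 nm). Compound added and read 3 min for agonist activity, followed by capsaicin at EC20 final and 2 min further read for enhancement.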
uPA generation: blocks generation of uPA at the cell surface; cell surface uPA generation assay, qHTS; Potency, µM (highest dose often 38.3 µM), inactives show at the highest dose activity change, negative = inhibition, actives largely listed as inhibitors; actives 0.31% (n = 330,000); AID 540303; active means well fitted inhibition curve with a large enough effect; inconclusive means small, poorly fitted or top-dose-only effect; inactive means no such curve, though single readings can be large or run the other way; tested in mouse RAW 264.7 cells; further: potency means the concentration at half of the fitted maximal effect; on the % scale 0 is the no-effect control and ±100 the full control effect; nearly all actives have a fitted effect of over 55% in size
* = called active by the depositor; [ ] = another dose, or the depositor's remark. Unless noted, the call rests on the fitted dose curve; in most records, active means well fitted curve in the direction sought with a large enough effect; inconclusive means small, poorly fitted or top-dose-only effect, or another doubt; inactive means no such curve, though single readings can be large; an effect the other way counts as inactive or inconclusive.

`COc1cccc(-c2nnc3sc(C4CCCCC4)nn23)c1` gave RORgamma inh 9.8%, Gal4-VP16 FLuc -11.3%, TRPV1 ag inconclusive, TRPV1 potentiator -16.5 and uPA generation 0.4%.
O=C(O)c1cc([N+](=O)[O-])cc2c1nnn2O was read as RORgamma inh -35.2%, Gal4-VP16 FLuc -13.5%, TRPV1 ag -1.1, TRPV1 potentiator -4.2 and uPA generation 0.9%.
O=C(CC1SC2=NCCN2C1=O)Nc1ccccc1 (stereo unspecified) was read as RORgamma inh 43.4%, Gal4-VP16 FLuc -8.9% and uPA generation 5.1%.
`COc1ccccc1/C=C/C(=O)NC(=S)N(C)C1CCCCC1` gave RORgamma inh inconclusive, Gal4-VP16 FLuc 3.16µM* and uPA generation 2.5%.
`CC[C@H](C)[C@H](NC(=O)[C@H](N)Cc1ccc(O)cc1)C(=O)N[C@@H](CC(N)=O)C(=O)N[C@@H](CC(C)C)C(=O)N[C@H](C(=O)N[C@@H](C(=O)N[C@@H](CCCN=C(N)N)C(=O)N[C@@H](CCC(N)=O)C(=O)N[C@@H](CCCN=C(N)N)C(=O)N[C@H](Cc1ccc(O)cc1)C(N)=O)[C@@H](C)O)[C@@H](C)CC` gave RORgamma inh -10.1% and Gal4-VP16 FLuc -3.1%.
CC(C)[C@H](NC(=O)[C@H](CC(=O)O)NC(=O)CNC(=O)[C@@H](N)CCCN=C(N)N)C(=O)O was read as RORgamma inh 5.0% and Gal4-VP16 FLuc 4.7%.
CC(C)OC(=S)N/C(=N\S(=O)(=O)c1ccccc1)c1ccccc1 was read as RORgamma inh 0.447µM*, Gal4-VP16 FLuc 22.1%[0.365 µM], TRPV1 ag -6.5 and TRPV1 potentiator 11.5.
`Cc1ccc(Nc2nc(-c3cccs3)cs2)nc1` gave RORgamma inh 11.2µM*, Gal4-VP16 FLuc 12.6µM*, TRPV1 ag 19.3, TRPV1 potentiator 10.1 and uPA generation inconclusive.
N=C1SCC(=O)N1c1nc(-c2ccccc2)cs1 was read as RORgamma inh 8.91µM*, Gal4-VP16 FLuc -4.5%, TRPV1 ag -1.8, TRPV1 potentiator -8.6 and uPA generation 4.1%.
O=C(Nc1ccc2c(c1)CCC2)c1cc(S(=O)(=O)Nc2ccc(F)cc2)c(Cl)cc1Cl was read as RORgamma inh inconclusive, Gal4-VP16 FLuc 6.31µM*, TRPV1 ag -0.5, TRPV1 potentiator -4.9 and uPA generation 0.8%.
CCN1C(=O)[C@@H]2[C@H](C1=O)[C@@H]1C[C@H]3C(=O)N(CC)C(=O)[C@H]3[C@@H]3C1=C(C(=O)N1C(=O)O/C(=N\CC4CC4)[C@]31C)[C@@H]2C was read as RORgamma inh -11.7% and Gal4-VP16 FLuc 0.6%.
CCCCn1c(CN2CCN(c3ccccc3)CC2)nc2c1c(=O)n(C)c(=O)n2C was read as RORgamma inh -7.4%, Gal4-VP16 FLuc 6.31µM*, TRPV1 ag -1.5, TRPV1 potentiator 22.9 and uPA generation -19.5%.
`O=C(CNc1ccccc1)N/N=C/c1cn(-c2ccccc2)nc1-c1ccccc1` gave RORgamma inh -3.9%[10 µM], Gal4-VP16 FLuc 1µM*, TRPV1 ag 26.4, TRPV1 potentiator -22.9 and uPA generation 1.3%.
`Cc1cc(C(=O)N2CCN(S(C)(=O)=O)CC2)cs1` gave RORgamma inh -33.1%, Gal4-VP16 FLuc 0.5%, TRPV1 ag 4.7 and TRPV1 potentiator -3.5.
`Cc1cccc(NC(=S)NC(=O)c2cccs2)n1` gave RORgamma inh 3.55µM*, Gal4-VP16 FLuc inconclusive, TRPV1 ag -4.6 and TRPV1 potentiator 27.6.
Screening CCOC(=O)c1c(NC(=O)/C=C/C(=O)O)sc(C)c1-c1ccc(F)cc1 returned RORgamma inh inconclusive, Gal4-VP16 FLuc 8.7%, TRPV1 ag -8.3 and TRPV1 potentiator 1.6.
For Cc1ccc(NC(=O)c2ccc(COc3ccc4c(c3)CCC4)cc2)c(C)c1 the results were RORgamma inh 2.24µM*, Gal4-VP16 FLuc 8.91µM*, TRPV1 ag -2.1, TRPV1 potentiator 5.0 and uPA generation 2.0%.
Screening O=C(CCCN1C(=O)/C(=C/c2cccc(Br)c2)SC1=S)NCCCN1CCOCC1 returned RORgamma inh 10µM*, Gal4-VP16 FLuc 0.0%, TRPV1 ag 2.2, TRPV1 potentiator 5.6 and uPA generation -12.5%.
Screening CCN(CC)c1ccc(/C=N/NC(=O)c2c(Cl)c(C)nn2C)cc1 returned RORgamma inh 5.62µM*, Gal4-VP16 FLuc inconclusive, TRPV1 ag inconclusive, TRPV1 potentiator -24.1 and uPA generation -3.4%.

Compound activity (PubChem)
